Source: PubChem BioAssay
Calls of active or inactive are those of the source. Unless noted, no rule for the calls is given here.

Tests used:
[1] = HepG2 liver cancer cell viability effects, profiling panel, resazurin fluorescence, 24 h, PK04 Diversity Set (AID 1172); conditions: higher = more signal
[2] = basal S. cerevisiae growth modulation, no modifier, primary screen, OD600, strain BY4716, 24 h, basal condition (AID 1173); conditions: OD600, 24 h, higher = more signal, called active from +8 up or from −8 down
[3] = MM1S myeloma cell viability, profiling panel, resazurin fluorescence, basal, 24 h, PK04 Diversity Set (AID 1174); conditions: higher = more signal, called active from +8 up or from −8 down;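 also: MM1S multiple myeloma cell line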
[4] = target: Dihydroorotate dehydrogenase (quinone), mitochondrial (Plasmodium falciparum (isolate 3D7)) (UniProt Q08210); test: PfDHODH enzyme inhibitors, primary screen, biochemical, C-terminal His tag, absorbance 600 nm (AID 1175); conditions: DCIP absorbance 600 nm, higher = more signal, called active from +8 up or from −8 down;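 also: recombinant parasite enzyme with a five histidine tag at its C terminus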
Sequence of Dihydroorotate dehydrogenase (quinone), mitochondrial (Plasmodium falciparum (isolate 3D7)) (Q08210 whole entry, looked up): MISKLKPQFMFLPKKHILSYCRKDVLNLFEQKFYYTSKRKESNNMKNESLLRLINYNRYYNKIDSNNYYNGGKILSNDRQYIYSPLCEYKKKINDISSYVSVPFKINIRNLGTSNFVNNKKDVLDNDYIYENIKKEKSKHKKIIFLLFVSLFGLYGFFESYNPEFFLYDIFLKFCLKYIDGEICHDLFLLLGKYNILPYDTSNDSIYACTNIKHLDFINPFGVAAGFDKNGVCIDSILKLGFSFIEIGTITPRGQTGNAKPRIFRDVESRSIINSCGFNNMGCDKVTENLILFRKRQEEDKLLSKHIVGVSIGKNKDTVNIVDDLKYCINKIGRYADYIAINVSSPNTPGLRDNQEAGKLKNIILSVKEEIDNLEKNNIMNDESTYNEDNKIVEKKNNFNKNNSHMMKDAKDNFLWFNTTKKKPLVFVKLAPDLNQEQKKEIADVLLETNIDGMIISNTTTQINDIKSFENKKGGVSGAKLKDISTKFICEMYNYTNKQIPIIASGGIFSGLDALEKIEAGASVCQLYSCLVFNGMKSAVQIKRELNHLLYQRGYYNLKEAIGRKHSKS

[5] = P. aeruginosa biofilm formation inhibitors, primary screen, strain PAO1, LB-PBS medium, absorbance 600 nm (AID 1176); conditions: P. aeruginosa PAO1 growth/biofilm, A600, 12 h; higher = more signal
[6] = S. cerevisiae RM11-1a growth modifiers, primary screen, strain RM11-1a, OD600, basal, 24 h (AID 1177); conditions: OD600, 24 h, higher = more signal, called active from +8 up or from −8 down;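 also: cultures grown under basal conditions with no added stressor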
[7] = E. coli acrAB mutant growth effects, primary screen, E. coli filamentation inducers, strain DRC39, OD650, 24 h (AID 1178); conditions: higher = more signal, called active from +8 up or from −8 down;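 also: growth measured as culture turbidity by optical density at 650 nm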
[8] = E. coli acrAB mutant growth effects, primary screen, E. coli filamentation inducers, strain DRC39, OD650, 48 h (AID 1179);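 also: screen aims at cell division blockers that make cells filament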; conditions: E. coli DRC39 delta-acrAB growth, higher = more signal, called active from +8 up or from −8 down
[9] = RPMI8226 myeloma cell viability, profiling panel, resazurin fluorescence, basal, 24 h, PK04 Diversity Set (AID 1180); conditions: higher = more signal;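 also: RPMI8826 multiple myeloma cell line at 5000 cells per well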
[10] = target: E3 ubiquitin-protein ligase XIAP (Homo sapiens) (UniProt P98170); test: XIAP binders, primary screen, biophysical, small-molecule microarray, fluorescence 635 nm (AID 1181); conditions: small-molecule microarray binding, higher = more signal;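 also: score merges 667 nm emission and signal to noise over triplicate slides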
Sequence of E3 ubiquitin-protein ligase XIAP (Homo sapiens) (P98170 whole entry, looked up): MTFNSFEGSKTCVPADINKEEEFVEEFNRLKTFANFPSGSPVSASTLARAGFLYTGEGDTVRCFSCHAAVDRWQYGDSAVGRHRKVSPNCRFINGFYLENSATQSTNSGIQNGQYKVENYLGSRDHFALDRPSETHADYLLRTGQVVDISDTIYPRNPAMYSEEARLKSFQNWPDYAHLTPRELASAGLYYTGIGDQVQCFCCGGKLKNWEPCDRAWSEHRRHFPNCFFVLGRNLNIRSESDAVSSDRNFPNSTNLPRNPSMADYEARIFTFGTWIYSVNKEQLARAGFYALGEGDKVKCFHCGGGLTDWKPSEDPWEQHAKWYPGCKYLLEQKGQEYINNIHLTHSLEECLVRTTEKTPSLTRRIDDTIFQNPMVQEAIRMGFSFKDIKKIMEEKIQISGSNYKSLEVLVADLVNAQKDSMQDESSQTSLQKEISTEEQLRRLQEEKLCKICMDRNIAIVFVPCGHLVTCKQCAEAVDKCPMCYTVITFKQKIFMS

[11] = system: XIP peptide (Xip251-270) binding; test: small-molecule binders of XIP peptide, primary screen, biochemical, small-molecule microarray, fluorescence 635/667 nm, 0.1 µg/mL protein (AID 1182); conditions: fluorescent protein binding, 635 nm, higher = more signal, called active from +8 up or from −8 down
[12] = system: XIP peptide (Xip251-270); test: small-molecule binders of XIP peptide, primary screen, biochemical, small-molecule microarray, fluorescence 635/667 nm, 0.5 µg/mL protein (AID 1183); conditions: small-molecule microarray binding, fluorescence 635 nm; higher = more signal
[13] = Plasmodium falciparum growth inhibition, primary screen, strain 3D7, DAPI fluorescence, 100 nL (AID 1184);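 also: parasites grown inside human red blood cells in medium with human serum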; conditions: P. falciparum 3D7 growth, 3 d, higher = more signal
[14] = target: Homeobox protein Hox-A13 (Mus musculus) (UniProt Q62424); test: inhibitors of HoxA13-DNA binding, primary screen, biochemical, fluorescence polarization, labeled oligonucleotide (AID 1185); conditions: 15 min, higher = more signal, called active from +8 up or from −8 down
Sequence of Homeobox protein Hox-A13 (Mus musculus) (Q62424 whole entry, looked up): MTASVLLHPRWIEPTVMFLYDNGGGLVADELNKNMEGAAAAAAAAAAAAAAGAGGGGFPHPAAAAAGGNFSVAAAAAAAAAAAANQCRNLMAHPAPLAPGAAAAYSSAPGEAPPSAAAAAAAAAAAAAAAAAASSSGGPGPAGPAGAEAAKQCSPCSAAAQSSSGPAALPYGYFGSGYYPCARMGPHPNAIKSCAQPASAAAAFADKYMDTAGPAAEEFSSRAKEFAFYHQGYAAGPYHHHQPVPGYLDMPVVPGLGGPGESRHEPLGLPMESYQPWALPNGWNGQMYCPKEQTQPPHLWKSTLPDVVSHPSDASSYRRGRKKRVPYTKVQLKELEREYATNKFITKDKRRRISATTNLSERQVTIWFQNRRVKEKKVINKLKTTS

[15] = inhibitors of hydroxyurea-induced Chk1 phosphorylation, primary screen, imaging, HeLa, phospho-Chk1 antibody, percent positive cells (AID 1186); conditions: hydroxyurea-induced phospho-Chk1 immunofluorescence imaging, higher = more signal
[16] = inhibitors of hydroxyurea-induced Chk1 phosphorylation, primary screen, imaging, HeLa, phospho-Chk1 nuclear intensity (AID 1187); conditions: hydroxyurea-induced phospho-Chk1 immunofluorescence imaging, higher = more signal

SMILES | z-score [1] | z-score [2] | z-score [3] | composite z-score [4] | z-score [5] | z-score [6] | z-score [7] | z-score [8] | z-score [9] | composite z-score [10] | composite z-score [11] | composite z-score [12] | z-score [13] | z-score [14] | z-score [15] | z-score [16]
COC(=O)[C@@]1(Cc2ccc(OC)cc2)[C@H]2c3cc(C(=O)N(C)C)n(Cc4ccccn4)c3C[C@H]2CN1C(=O)c1ccccc1 | -0.961 | 1.28 (inactive) | -1.24 (inactive) | 1.02 (inactive) | 0.976 (inactive) | 0.607 (inactive) | -1.13 (inactive) | -0.6 (inactive) | -0.838 | 0.155 | 0.544 (inactive) | -0.765 | -1.54 | -5.52 (inactive) | -0.276 (inactive) | -0.406 (inactive)
CCCc1cc2c(n1Cc1cc(F)cc(F)c1)C(C)C1CN(C(=O)c3ccccc3)C(C)(C(=O)OC)C21 (stereo not drawn) | -1.27 | 0.615 (inactive) | -1.65 (inactive) | 0.249 (inactive) | 0.992 (inactive) | 0.223 (inactive) | -0.522 (inactive) | -0.152 (inactive) | -1 | 0.0702 | 0.264 (inactive) | -0.0681 | -1.32 | -2.41 (inactive) | 0.789 (inactive) | 0.0213 (inactive)
CC(C)NC(=O)[C@@]1(C)c2ccccc2C(=O)N(Cc2cc(C(F)(F)F)cc(C(F)(F)F)c2)[C@H]1c1ccc(CO)cc1 | 0.121 | 0.0934 (inactive) | -1.21 (inactive) | 0.356 (inactive) | 0.224 (inactive) | 0.784 (inactive) | 0.162 (inactive) | 0.23 (inactive) | -0.148 | 0.0868 | 0.281 (inactive) | 0.427 | -1.54 | -3.76 (inactive) | -0.281 (inactive) | -0.197 (inactive)
COCCOC(=O)N1C(=O)[C@@]2(c3cc(C#CCC(C(=O)OC)C(=O)OC)ccc31)[C@H](C(=O)N1CCN(c3ncccn3)CC1)[C@H]1C(=O)O[C@H](c3ccccc3)[C@H](c3ccccc3)N1[C@@H]2c1ccccc1OCCO | -0.354 | 1.51 (inactive) | -0.0626 (inactive) | -1.42 (inactive) | 3.78 (inactive) | 2.75 (inactive) | 0.284 (inactive) | 0.0336 (inactive) | -0.5 | -0.0749 | 0.171 (inactive) | 0.679 | -2.03 | -0.504 (inactive) | 0.0845 (inactive) | 0.176 (inactive)
CC(C)N1C(=O)c2ccccc2[C@](C)(C(=O)NCCN2CCOCC2)[C@@H]1c1ccc(CO)cc1 | 0.0412 | 0.567 (inactive) | -0.139 (inactive) | 1.11 (inactive) | 0.484 (inactive) | 1.41 (inactive) | -0.0268 (inactive) | -0.582 (inactive) | -0.44 | 0.126 | 0.0317 (inactive) | -0.119 | 0.437 | -3.78 (inactive) | -0.155 (inactive) | -0.332 (inactive)
CCCC[C@@H]1C[C@H]1[C@@H](NC(=O)c1ccccc1)c1ccc(C(=O)OC)cc1 | -0.186 | -1.61 (inactive) | -0.892 (inactive) | -0.265 (inactive) | 0.771 (inactive) | -0.75 (inactive) | -0.986 (inactive) | -0.885 (inactive) | 0.0845 | -0.0143 | -0.0225 (inactive) | 0.221 | -0.0079 | -3.64 (inactive) | 0.665 (inactive) | 0.454 (inactive)
C=CC1(C(=O)OC)CC=C(C(=O)OC)CC1 (stereo not drawn) | 0.249 | 0.489 (inactive) | 0.501 (inactive) | -2.11 (inactive) | 0.201 (inactive) | -0.834 (inactive) | -0.233 (inactive) | 1.19 (inactive) | 1.08 | -0.248 | 0.552 (inactive) | 0.992 | 0.928 | -1.09 (inactive) | -1.36 (inactive) | -1.26 (inactive)
O=C1c2ccccc2[C@](Cc2ccccc2I)(C(=O)NCCN2CCOCC2)[C@H](c2ccc(CO)cc2)N1Cc1ccccc1Cl | -0.322 | -0.935 (inactive) | 0.618 (inactive) | -0.0768 (inactive) | 0.916 (inactive) | -0.0576 (inactive) | 0.768 (inactive) | -0.108 (inactive) | 0.304 | -0.102 | 1.08 (inactive) | 0.862 | -1.47 | -4.29 (inactive) | -0.206 (inactive) | -0.183 (inactive)
CC(=O)n1cc(C(O)C2C=CC3C(=O)N(c4ccccc4)C(=O)C3N2Nc2ccc([N+](=O)[O-])cc2)c2ccccc21 (stereo not drawn) | -0.768 | -0.199 (inactive) | -1.15 (inactive) | 0.835 (inactive) | 1.25 (inactive) | 0.241 (inactive) | -1.34 (inactive) | -0.885 (inactive) | -0.669 | -0.0391 | 1.15 (inactive) | 0.87 | -0.306 | -4.3 (inactive) | 0.541 (inactive) | -0.219 (inactive)
CCCC[C@H]1OB(O)C[C@H]2C1=C(COC)C[C@H]1C(=O)N(C)C(=O)[C@H]12 | -0.627 | -1.56 (inactive) | -0.227 (inactive) | -0.682 (inactive) | 0.118 (inactive) | -1.11 (inactive) | -0.748 (inactive) | -0.595 (inactive) | -0.45 | 0.144 | -0.267 (inactive) | -0.0711 | 1.5 | -9 (active) | 0.534 (inactive) | 0.312 (inactive)
CC(CO)N1C(=O)[C@@H]2C3C(=O)OCCC/C=C\[C@H]3OC23C=CCN(C(C)(C)C)C(=O)[C@@H]13 (stereo partly drawn) | -0.181 | -0.382 (inactive) | -0.261 (inactive) | -4.03 (inactive) | 0.727 (inactive) | -0.0192 (inactive) | 0.855 (inactive) | 0.956 (inactive) | -0.178 | 0.801 | 0.453 (inactive) | -0.0516 | 0.67 | -4.72 (inactive) | -0.423 (inactive) | -1.21 (inactive)
COc1ccc([Si](C)(C)[C@@H]2[C@@H](CCO)O[C@]3(C(=O)N(Cc4ccc(N(C=O)c5ccccc5)cc4)c4ccccc43)[C@H]2C)cc1 | -1.59 | 1.76 (inactive) | -2.44 (inactive) | -0.493 (inactive) | 1.46 (inactive) | 4.89 (inactive) | 0.544 (inactive) | -0.339 (inactive) | -2.25 | -0.184 | -0.0075 (inactive) | -0.0404 | -2.7 | -1.54 (inactive) | -1.27 (inactive) | -1.31 (inactive)
O=C1C[C@@](C(=O)NCC(F)(F)F)(c2ccc([N+](=O)[O-])cc2)[C@@H](c2ccc(CO)cc2I)N1C1CCCCC1 | -0.0199 | -0.805 (inactive) | 0.233 (inactive) | -0.277 (inactive) | 0.609 (inactive) | 0.195 (inactive) | -0.218 (inactive) | -0.182 (inactive) | -0.589 | -0.0172 | 0.469 (inactive) | 0.778 | -1.26 | -4.99 (inactive) | -0.171 (inactive) | 0.187 (inactive)
C=C(C)[C@@H]1CC=C(C(O)C2C=CC3C(=O)N(C)C(=O)C3N2Nc2ccccc2)CC1 (stereo partly drawn) | -0.709 | 0.773 (inactive) | -1.03 (inactive) | 0.849 (inactive) | 0.751 (inactive) | 1.45 (inactive) | -0.683 (inactive) | -0.472 (inactive) | -0.581 | 0.0688 | 0.469 (inactive) | 0.147 | -0.0575 | -4.59 (inactive) | -0.63 (inactive) | -0.968 (inactive)
COc1cc(C(O)C2C=CC3C(=O)NC(=O)C3N2Nc2ccccn2)cc(OC)c1OC (stereo not drawn) | -0.927 | 0.979 (inactive) | -1.57 (inactive) | 1.14 (inactive) | 1.16 (inactive) | 0.228 (inactive) | -1.24 (inactive) | -0.397 (inactive) | -2.04 | -0.031 | -0.0962 (inactive) | 0.405 | 1.26 | -2.19 (inactive) | 0.209 (inactive) | 0.228 (inactive)
O=C1N(Cc2ccccc2)c2ccccc2[C@@H]2OC(c3ccc(OCCCO)cc3)=N[C@]12CCS(=O)(=O)c1ccccc1 | -0.477 | 1.48 (inactive) | -0.444 (inactive) | -0.244 (inactive) | 1.71 (inactive) | 2.25 (inactive) | -0.0853 (inactive) | -0.292 (inactive) | -0.18 | -0.0918 | 0.7 (inactive) | 0.677 | -2.13 | 1.28 (inactive) | -0.413 (inactive) | -0.77 (inactive)
COC(=O)[C@H](Cc1ccccc1)N1CC2=C[C@@H](C3CC3)n3c(=O)n(C)c(=O)n3[C@H]2[C@@H]1[C@@H](O)Cc1ccccc1 | -0.0568 | -1.18 (inactive) | -1.07 (inactive) | -0.174 (inactive) | 0.0937 (inactive) | -0.143 (inactive) | -0.172 (inactive) | -0.228 (inactive) | 0.358 | -0.142 | 0.475 (inactive) | 0.259 | -0.863 | -7.37 (inactive) | 0.183 (inactive) | 1.5 (inactive)
COC(=O)[C@@]1(CCC(=O)OC(C)(C)C)N=C(c2ccc(OCCCO)cc2)O[C@H]1c1ccccc1N=[N+]=[N-] | -1.15 | 0.381 (inactive) | -6.96 (inactive) | 0.414 (inactive) | 2.78 (inactive) | 1 (inactive) | 0.276 (inactive) | -0.903 (inactive) | -5.04 | 0.168 | 1.35 (inactive) | 0.664 | -2.33 | -2.14 (inactive) | 0.114 (inactive) | -0.229 (inactive)
